Calls of active or inactive are those of the source.
Key:
[1] = binders of probe aFSTL3 on microarray, primary screen, stem cell growth factor project, biochemical, small-molecule microarray, fluorescence 635/667 (AID 1064); conditions: higher = more signal;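 note: measures binding of the biotinylated anti-FSTL3 antibody to printed compounds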
[2] = binders from COS7 lysate, DM2A8 probe, primary screen, torsin A project, cell lysate, small-molecule microarray, fluorescence 635/667 (AID 1065); conditions: higher = more signal, COS7 lysate expressing mutant human TOR1A
[3] = binders of probe aFGF2 on microarray, primary screen, stem cell growth factor project, biochemical, small-molecule microarray, fluorescence 635/667 (AID 1067); conditions: higher = more signal;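 note: measures binding of biotinylated aFGF2 protein to printed compounds on slides; z-score merges feature fluorescence and signal-to-noise across triplicate slides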
[4] = binders of probe aFGF10 on microarray, primary screen, stem cell growth factor project, biochemical, small-molecule microarray, fluorescence 635/667 (AID 1071); conditions: higher = more signal;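 note: score merges 667 nm spot intensity and signal to noise from triplicate slides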
[5] = molecular target: Neurogenic locus notch homolog protein 2 (Homo sapiens) (UniProt Q04721); assay: Notch2 binders on small-molecule microarrays, primary screen, biochemical, small-molecule microarray, 635 nm fluorescence, stem cell growth factors (AID 1073); conditions: Notch2 binding, higher = more signal
Chain of Neurogenic locus notch homolog protein 2 (Homo sapiens) (Q04721 whole entry, looked up, canonical isoform): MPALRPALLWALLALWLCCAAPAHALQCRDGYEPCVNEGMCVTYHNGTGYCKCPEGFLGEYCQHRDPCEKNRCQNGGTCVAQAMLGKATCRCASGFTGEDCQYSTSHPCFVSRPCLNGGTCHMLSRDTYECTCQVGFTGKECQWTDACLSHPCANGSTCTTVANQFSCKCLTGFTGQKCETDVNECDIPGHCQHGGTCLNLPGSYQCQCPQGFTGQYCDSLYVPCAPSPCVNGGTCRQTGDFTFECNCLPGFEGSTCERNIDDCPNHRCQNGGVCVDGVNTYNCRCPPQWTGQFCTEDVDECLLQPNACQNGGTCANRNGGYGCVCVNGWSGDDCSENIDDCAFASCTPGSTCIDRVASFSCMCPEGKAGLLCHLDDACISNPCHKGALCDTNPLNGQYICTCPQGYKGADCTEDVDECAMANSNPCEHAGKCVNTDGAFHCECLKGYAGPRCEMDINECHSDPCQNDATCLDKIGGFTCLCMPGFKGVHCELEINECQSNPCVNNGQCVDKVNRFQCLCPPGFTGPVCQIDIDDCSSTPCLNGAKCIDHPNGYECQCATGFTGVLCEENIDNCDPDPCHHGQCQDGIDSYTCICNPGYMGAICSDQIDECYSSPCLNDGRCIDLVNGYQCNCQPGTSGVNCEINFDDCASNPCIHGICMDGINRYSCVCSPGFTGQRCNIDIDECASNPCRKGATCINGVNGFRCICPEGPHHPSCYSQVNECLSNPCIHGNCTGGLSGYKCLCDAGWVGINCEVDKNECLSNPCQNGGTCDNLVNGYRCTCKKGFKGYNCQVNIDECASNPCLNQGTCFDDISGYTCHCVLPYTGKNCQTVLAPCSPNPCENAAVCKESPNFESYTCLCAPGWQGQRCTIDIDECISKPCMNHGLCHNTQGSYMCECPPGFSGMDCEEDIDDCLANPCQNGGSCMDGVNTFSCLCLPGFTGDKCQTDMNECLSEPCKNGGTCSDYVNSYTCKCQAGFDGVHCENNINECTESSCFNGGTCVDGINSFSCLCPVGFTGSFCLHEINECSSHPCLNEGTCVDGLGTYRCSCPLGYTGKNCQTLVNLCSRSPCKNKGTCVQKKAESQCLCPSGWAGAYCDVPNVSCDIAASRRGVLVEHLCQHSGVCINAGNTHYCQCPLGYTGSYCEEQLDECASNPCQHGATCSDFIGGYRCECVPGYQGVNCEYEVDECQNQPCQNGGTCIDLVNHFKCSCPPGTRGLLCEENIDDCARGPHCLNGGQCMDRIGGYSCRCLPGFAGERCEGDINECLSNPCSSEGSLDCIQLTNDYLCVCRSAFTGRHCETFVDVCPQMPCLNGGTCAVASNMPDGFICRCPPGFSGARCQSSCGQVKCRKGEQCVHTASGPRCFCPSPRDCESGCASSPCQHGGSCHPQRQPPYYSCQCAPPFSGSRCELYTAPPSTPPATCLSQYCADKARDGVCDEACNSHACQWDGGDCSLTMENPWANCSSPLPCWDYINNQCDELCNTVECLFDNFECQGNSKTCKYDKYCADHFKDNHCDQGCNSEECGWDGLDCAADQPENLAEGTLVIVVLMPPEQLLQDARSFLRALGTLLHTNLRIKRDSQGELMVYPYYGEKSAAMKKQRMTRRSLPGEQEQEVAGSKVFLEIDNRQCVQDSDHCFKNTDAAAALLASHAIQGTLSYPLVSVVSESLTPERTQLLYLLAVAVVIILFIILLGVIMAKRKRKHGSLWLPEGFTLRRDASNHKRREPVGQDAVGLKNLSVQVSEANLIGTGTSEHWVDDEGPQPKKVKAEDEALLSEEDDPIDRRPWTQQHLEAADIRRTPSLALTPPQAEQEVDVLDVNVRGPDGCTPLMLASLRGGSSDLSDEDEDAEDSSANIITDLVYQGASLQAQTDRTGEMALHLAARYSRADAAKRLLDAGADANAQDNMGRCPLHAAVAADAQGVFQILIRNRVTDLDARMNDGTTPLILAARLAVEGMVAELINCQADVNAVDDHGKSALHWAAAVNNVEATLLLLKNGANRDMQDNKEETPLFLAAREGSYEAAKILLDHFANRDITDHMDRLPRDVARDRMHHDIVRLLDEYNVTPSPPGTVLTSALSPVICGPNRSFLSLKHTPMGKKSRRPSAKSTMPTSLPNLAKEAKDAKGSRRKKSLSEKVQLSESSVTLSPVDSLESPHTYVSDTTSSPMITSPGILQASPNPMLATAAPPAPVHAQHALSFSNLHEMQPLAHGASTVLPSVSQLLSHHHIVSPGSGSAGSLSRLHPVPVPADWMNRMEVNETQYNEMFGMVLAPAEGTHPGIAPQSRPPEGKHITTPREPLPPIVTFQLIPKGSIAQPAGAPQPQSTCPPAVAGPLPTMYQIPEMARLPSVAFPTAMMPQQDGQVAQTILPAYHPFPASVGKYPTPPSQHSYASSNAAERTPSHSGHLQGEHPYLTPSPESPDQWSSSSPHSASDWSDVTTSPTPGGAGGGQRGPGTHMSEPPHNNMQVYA

[6] = molecular target: Pro-neuregulin-1, membrane-bound isoform (Homo sapiens) (UniProt Q02297); assay: NRG1 binders on small-molecule microarrays, primary screen, psychiatric disease protein project, biochemical, small-molecule microarray, fluorescence 635/667 (AID 1075); conditions: NRG1 binding, 635 nm fluorescence, higher = more signal;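 note: score combines 667 nm spot fluorescence with signal to noise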
Chain of Pro-neuregulin-1, membrane-bound isoform (Homo sapiens) (Q02297 whole entry, looked up, the tested form may be a part, canonical isoform): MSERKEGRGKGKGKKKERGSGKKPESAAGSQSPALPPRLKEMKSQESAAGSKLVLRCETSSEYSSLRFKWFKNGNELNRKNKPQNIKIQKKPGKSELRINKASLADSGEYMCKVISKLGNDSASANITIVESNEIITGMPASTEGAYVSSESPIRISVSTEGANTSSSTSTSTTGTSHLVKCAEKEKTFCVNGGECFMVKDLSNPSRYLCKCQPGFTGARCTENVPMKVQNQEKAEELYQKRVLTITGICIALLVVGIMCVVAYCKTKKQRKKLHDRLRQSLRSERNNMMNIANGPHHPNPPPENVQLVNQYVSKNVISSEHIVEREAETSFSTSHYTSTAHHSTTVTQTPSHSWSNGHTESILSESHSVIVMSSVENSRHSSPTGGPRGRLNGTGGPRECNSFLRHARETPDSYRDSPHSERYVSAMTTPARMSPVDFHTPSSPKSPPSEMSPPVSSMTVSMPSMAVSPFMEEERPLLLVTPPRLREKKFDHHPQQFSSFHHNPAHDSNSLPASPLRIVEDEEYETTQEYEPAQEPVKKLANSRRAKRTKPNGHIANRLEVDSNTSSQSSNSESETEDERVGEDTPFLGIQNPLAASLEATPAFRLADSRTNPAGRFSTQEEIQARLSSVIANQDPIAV

[7] = test system: Neuregulin-1 EGF-like domain; assay: binders of neuregulin-1 EGF-like domain, primary screen, biochemical, small-molecule microarray, 635 nm fluorescence (AID 1081); conditions: small-molecule microarray binding, higher = more signal;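 note: binding of the protein to compounds printed on small-molecule microarray slides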
[8] = FRG1 promoter luciferase signal modulators, primary screen, FRG1 inhibition for FSHD, cell-based, C2C12 myotubes, firefly/Renilla luciferase, luminescence (AID 1084); conditions: higher = more signal, called active from +8 up or from −8 down
[9] = binders of probe aFST on microarray, primary screen, stem cell growth factor project, biochemical, small-molecule microarray, fluorescence 635/667 (AID 1086); conditions: higher = more signal;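 note: score merges 667 nm fluorescence with signal-to-noise of each printed compound spot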
[10] = binders of probe aHhip on microarray, primary screen, stem cell growth factor project, biochemical, small-molecule microarray, fluorescence 635/667 (AID 1087); conditions: higher = more signal;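 note: score merges spot fluorescence at 667nm with spot signal to noise ratio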
[11] = test system: PRMT1 (protein arginine N-methyltransferase 1); assay: PRMT1 binders on small-molecule microarrays, primary screen, biochemical, small-molecule microarray, 635 nm fluorescence (AID 1088); conditions: small-molecule microarray binding, higher = more signal;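 note: binding of Prmt1 protein to compounds spotted on small-molecule microarray slides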
[12] = yeast growth modulation, basal conditions, primary screen, YJM789 clinical isolate, OD600, 24 h (AID 1089);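 note: growth of clinical yeast isolate S. cerevisiae YJM 789 seeded 1000 cells per well; test concentration not given here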; conditions: S. cerevisiae YJM789 growth, higher = more signal, called active from +8 up or from −8 down
[13] = fission yeast growth modulation, primary screen, strain 972, OD600, 24 h, no modulator (AID 1090);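 note: basal condition with compound alone and no growth modifier present; test concentration not given here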; conditions: S. pombe 972 growth, higher = more signal, called active from +8 up or from −8 down
[14] = S. cerevisiae growth modulation with rapamycin, primary screen, strain BY4716, OD600, 96 h (AID 1091); conditions: higher = more signal, called active from +8 up or from −8 down; note: test concentration not given here
[15] = molecular target: Torsin-1A-interacting protein 2 (Homo sapiens) (UniProt Q8NFQ8); assay: LULL1 binders on small-molecule microarray, primary screen, cell lysate, human LULL1 lysate, 635/667 nm fluorescence (AID 1092); conditions: hLULL1 lysate binding, 635 nm fluorescence, higher = more signal;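 note: probe is lysate of COS7 cells overexpressing human LULL1; score merges per-feature 667 nm fluorescence with signal-to-noise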
Chain of Torsin-1A-interacting protein 2 (Homo sapiens) (Q8NFQ8 whole entry, looked up): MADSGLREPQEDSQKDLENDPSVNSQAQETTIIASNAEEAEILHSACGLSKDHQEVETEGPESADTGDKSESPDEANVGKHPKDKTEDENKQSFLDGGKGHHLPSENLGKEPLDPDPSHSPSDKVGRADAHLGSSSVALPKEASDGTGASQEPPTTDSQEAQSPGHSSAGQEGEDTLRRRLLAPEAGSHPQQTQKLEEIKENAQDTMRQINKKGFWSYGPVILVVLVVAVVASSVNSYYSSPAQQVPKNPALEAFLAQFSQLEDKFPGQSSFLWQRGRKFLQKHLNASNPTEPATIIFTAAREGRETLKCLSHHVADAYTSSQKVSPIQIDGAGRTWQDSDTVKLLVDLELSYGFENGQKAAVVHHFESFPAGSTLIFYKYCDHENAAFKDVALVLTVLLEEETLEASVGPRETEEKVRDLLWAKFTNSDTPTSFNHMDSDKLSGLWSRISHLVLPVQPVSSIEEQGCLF

[16] = E. coli growth modulation, two-sided OD650, primary screen, E. coli filamentation project, strain DRC41, 24 h (AID 1093); conditions: OD650, 24 h, higher = more signal, called active from +8 up or from −8 down;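 note: MC1000 strain lacking acrAB efflux and sulA so SOS filamentation is blocked; test concentration not given here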
[17] = small-molecule microarray binders of probe aLefty2, primary screen, biochemical, biotinylated probe, 635/667 nm fluorescence (AID 1094); conditions: higher = more signal;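 note: score merges spot fluorescence near 667 nm with spot signal-to-noise ratio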
[18] = test system: Noggin (protein binding on small-molecule microarray); assay: Noggin binders on small-molecule microarray, primary screen, biochemical, 635/667 nm fluorescence (AID 1095); conditions: 635 nm fluorescence, higher = more signal;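 note: score merges 667 nm feature fluorescence with signal to noise over triplicate slides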
[19] = molecular target: Neurogenic locus notch homolog protein 3 (Homo sapiens) (UniProt Q9UM47); assay: NOTCH3 binders on small-molecule microarray, primary screen, biochemical, 635/667 nm fluorescence (AID 1096); conditions: NOTCH3 binding, 635 nm fluorescence, higher = more signal
[20] = small-molecule microarray binders of probe aEGFR, primary screen, biochemical, biotinylated probe, 635/667 nm fluorescence (AID 1097); conditions: higher = more signal;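 note: probe is a biotinylated anti-EGFR antibody binding compounds printed on slides; score combines fluorescence near 667 nm and signal to noise of each spot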

Row | Compound | composite z-score [1] | composite z-score [2] | composite z-score [3] | composite z-score [4] | composite z-score [5] | composite z-score [6] | composite z-score [7] | z-score [8] | composite z-score [9] | composite z-score [10] | composite z-score [11] | z-score [12] | z-score [13] | z-score [14] | composite z-score [15] | z-score [16] | composite z-score [17] | composite z-score [18] | composite z-score [19] | composite z-score [20]
1 | CC(C)CON=C1C[C@@H](O)[C@@H](O)[C@@H]2[C@@H]3C(=O)N(c4cccc(Oc5ccccc5)c4)C(=O)[C@@H]3CC[C@@H]12 | -0.509 | 0.14 | -0.13 | 0.206 | 0.336 | 0.61 | 1.1 | -1.18 (inactive) | -0.129 | 0.0373 | 1.4 | -1.57 (inactive) | 0.174 (inactive) | -0.827 (inactive) | 1.86 | -0.961 (inactive) | -0.131 | 1.02 | 0.046 | -0.109
2 | CC(C)CCN1CCc2nc(COc3ccccc3)c3c(c2C1)CO[C@@H](C)C3 | 0.188 | 0.369 | -0.0819 | 0.0995 | -0.0065 | 0.385 | 0.135 | 0.0476 (inactive) | 0.138 | 0.0623 | 0.0135 | 0.377 (inactive) | -0.438 (inactive) | -0.531 (inactive) | 1.25 | 1.17 (inactive) | 0.111 | -0.0126 | -0.149 | -0.123
3 | CON=C1[C@H]2CCn3c(=O)n(-c4ccccc4)c(=O)n3[C@H]2[C@H](O)[C@@H]2O[C@H]12 | -0.39 | 0.135 | -0.0533 | 0.383 | 0.41 | 0.0959 | 0.561 | -1.17 (inactive) | 0.17 | -0.199 | 0.887 | -1.57 (inactive) | -1.81 (inactive) | 2.3 (inactive) | 0.456 | -0.114 (inactive) | -0.205 | 1.02 | 0.646 | -0.177
4 | O=c1n(-c2ccccc2)c(=O)n2n1CC[C@@H]1C(=NOCc3ccccc3)[C@H]3O[C@H]3[C@@H](O)[C@@H]12 | -0.489 | -0.285 | -0.0494 | 0.472 | -0.267 | -0.0644 | -0.338 | -0.354 (inactive) | -0.0869 | -0.284 | -0.955 | -0.434 (inactive) | -0.326 (inactive) | -0.871 (inactive) | -0.0733 | -0.619 (inactive) | -0.274 | -0.131 | 0.116 | -0.0531
5 | COC(=O)[C@H]1[C@@H](O)[C@@]2(O)c3ccccc3O[C@@]2(c2ccccc2)[C@@H]1c1ccccc1 | 1.08 | 0.177 | -0.114 | 0.269 | 0.254 | -0.68 | 0.768 | -0.886 (inactive) | 0.0643 | -0.301 | -0.701 | 0.0966 (inactive) | 0.226 (inactive) | 0.705 (inactive) | 0.124 | 0.685 (inactive) | -0.0324 | -0.169 | -0.104 | -0.123
6 | CCOC(=O)[C@H](CC(C)C)NC(=O)CCC1CC(OC(=O)NCCc2ccc(F)cc2)CC2(CCCC(COC(=O)NCCOc3ccccc3)O2)O1 (stereo not given in full) | -0.715 | -0.409 | -0.0909 | 0.704 | 1.25 | 0.996 | 1.24 | 1.99 (inactive) | 0.283 | -0.374 | 1.56 | 0.407 (inactive) | 0.374 (inactive) | -0.445 (inactive) | 2.21 | -0.552 (inactive) | -0.0965 | 0.676 | 1.11 | -0.0828
7 | Cc1ccc(S(=O)(=O)N[C@H]2COC(=O)CC=C[C@@H](C)COC(=O)CC=C[C@@H]2C)cc1 | -0.537 | 0.604 | -0.135 | 0.0963 | -0.094 | -0.326 | -0.0175 | 0.999 (inactive) | -0.135 | -0.466 | 0.683 | 0.611 (inactive) | 0.174 (inactive) | 0.247 (inactive) | -0.953 | 0.682 (inactive) | 0.296 | 1.8 | -0.207 | -0.281
8 | CC(C)CON=C1C[C@@H](O)[C@@H](O)[C@@H]2[C@@H]3C(=O)N(C[C@@H]4CCCO4)C(=O)[C@@H]3CC[C@@H]12 | -0.308 | -0.0385 | -0.132 | 0.0654 | -0.489 | -0.672 | -0.321 | -0.108 (inactive) | -0.271 | -0.0994 | 0.242 | -1.49 (inactive) | 0.283 (inactive) | -0.625 (inactive) | 1.38 | 1.27 (inactive) | -0.209 | 0.262 | -0.435 | -0.22
9 | COC(=O)[C@H](C)NC(=O)CCC1CC(OC(=O)NCc2ccc3c(c2)OCO3)CC2(CCCC(COC(=O)NCc3cccc(C(F)(F)F)c3)O2)O1 (stereo not given in full) | -0.0199 | 0.325 | -0.1 | 0.688 | 0.679 | 0.151 | 0.795 | -0.15 (inactive) | 0.307 | 1.19 | 1.42 | -1.04 (inactive) | 0.0536 (inactive) | 0.253 (inactive) | 1.65 | -0.15 (inactive) | -0.0096 | 0.186 | 0.524 | -0.0644
10 | CCOC(=O)C1=NO[C@]2(C=C(Br)C3(OCCCO3)[C@H]3O[C@H]32)C1 | 0.0733 | 2.19 | -0.116 | -0.229 | -0.212 | -0.722 | -0.208 | 0.293 (inactive) | -0.132 | -0.0726 | -0.365 | -0.658 (inactive) | -1.06 (inactive) | -0.155 (inactive) | 0.141 | 0.874 (inactive) | -0.244 | -0.519 | -0.862 | 0.0214

Reference: PubChem BioAssay
